# Bioassay records deposited in PubChem by National Center for Advancing Translational Sciences (NCATS).
# Sampled rows, rich in hits. Any-hit rate of the full collection: about 4.7%.
# D1 agonist – human D1 receptor agonism; P21728; activation, % at 2 µM; hit rate 1% among 360,000; HEK293 T-REx D1 cells, calcium flux, agonist mode; further: 0% is about no effect
# Target sequence (P21728 whole entry, looked up): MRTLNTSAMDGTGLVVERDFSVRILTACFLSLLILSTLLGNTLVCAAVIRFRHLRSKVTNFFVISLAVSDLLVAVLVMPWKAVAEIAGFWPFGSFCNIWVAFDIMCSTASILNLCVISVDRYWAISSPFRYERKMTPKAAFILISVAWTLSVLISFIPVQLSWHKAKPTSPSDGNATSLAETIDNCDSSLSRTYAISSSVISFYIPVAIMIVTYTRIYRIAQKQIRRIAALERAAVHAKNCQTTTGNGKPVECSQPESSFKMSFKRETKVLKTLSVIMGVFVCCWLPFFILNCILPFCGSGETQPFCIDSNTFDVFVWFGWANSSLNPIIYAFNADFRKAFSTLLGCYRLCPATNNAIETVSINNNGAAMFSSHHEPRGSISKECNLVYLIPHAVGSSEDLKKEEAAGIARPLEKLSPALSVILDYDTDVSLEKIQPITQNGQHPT
#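 Agonism was scored from calcium flux recorded over 180 s (1 read/s) after pintool compound addition, following a 10-cycle baseline. Cells were inducible force-coupled HEK293 TREx D1, plated overnight at 30 C and loaded with no-wash calcium dye.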
# D1 antag – blocks dopamine activation of the human D1 receptor; P21728; HEK293 TREx D1 cells, calcium flux, dopamine EC80; stronger effect = lower value; activity change, negative = inhibition, % at 10 µM; hit rate 3.2% among 360,000; in the data active means activity change below about -30%; further: on the % scale 0 is the no-effect control and ±100 the full control effect
#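 Compound effects on dopamine-evoked calcium signalling were measured in tetracycline-induced HEK293 Trex D1 cells. Dopamine at EC80 followed a 180 s compound pre-read, and fluorescence was tracked kinetically for 180 s more.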
# TRHR PAM – allosteric enhancers of human TRH receptor | enhancement, % at 2 µM | hit rate 0.66% among 360,000 | AID 493056 | TRHR cells, fluo-8 calcium fluorescence, EC20 TRH enhancement; in the data active means enhancement above about 30%; further: 0% is about no effect
#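 TRHR-expressing cells loaded with fluo-8 calcium dye were read kinetically (ex 480/em 530) during compound addition, then stimulated with an EC20 of TRH (10 nM final). Enhancement of the Gq-mediated intracellular calcium response was scored.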
# TRHR ag – activates the human TRH receptor; TRHR cells, calcium flux fluo-8, FDSS agonist mode; activation, % at 2 µM; hit rate 0.18% among 360,000; AID 493084; further: 0% is about no effect
#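 Read-out: compound-evoked intracellular calcium rise in TRHR cells, fluo-8 dye, kinetic FDSS fluorescence at 1 s/cycle following a 10-cycle baseline. Cells cultured overnight before dye loading (30 min–1.5 h, RT).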
# D1 PAM – potentiators of human D1 dopamine receptor | P21728 | HEK293 TREx D1 cells, calcium flux, dopamine EC20 potentiation | potentiation, % at 10 µM | hit rate 0.036% among 360,000 | AID 504651; in the data active means potentiation above about 30%; further: 0% is about no effect
# Active calls of the source: *; / = not tested or not shown; ! = a repeat was not active. Unless noted, no stated cut-off is given here; in the data, active means activation above about 30%; inactive means the rest.
SMILES,D1 agonist,D1 antag,TRHR PAM,TRHR ag,D1 PAM
COc1ccc(C(=O)Nc2ccc3ccccc3c2)cc1,7,4,1,0,2
CCCCN(C)C(=O)c1cn(C)c2ccc(S(=O)(=O)N3CCC(C)CC3)cc2c1=O,1,-13,-5,0,-3
CC(C)CN(C(=O)CSc1nnc(C2CC2)n1-c1ccccc1)C1CCS(=O)(=O)C1 (configuration not stated),0,28,7,0,-3
COc1ccc(S(N)(=O)=O)cc1C(=O)OCCCOc1ccc(F)cc1,11,-34*,1,0,3
CCN(CC)Cc1c(-c2ccccc2)[nH]c2ccc(C)cc2c1=O,0,-48*,10,0,-13
CCOC(=O)c1c(NC(=O)COc2cccc(C(F)(F)F)c2)sc2c1CCC(C)C2 (configuration not stated),1,4,2,-1,0
COc1cc(Cl)c(NC(=O)c2cc3ccccn3n2)c(OC)c1,1,-10,4,0,8
O=C(Cc1cccc(C(F)(F)F)c1)Nc1cc(S(=O)(=O)N2CCOCC2)ccc1N1CCCC1,1,-43*,-17,2,-24
Cc1ccccc1NC(=O)CSC1=Nc2ccccc2C2=NC(CCC(=O)NCc3ccccc3)C(=O)N12 (configuration not stated),0,-6,-4,-1,3
O=C(COc1ccccc1C(=O)NCc1ccccc1)Nc1ccccc1,4,-35*,-2,0,-3
COc1cc(NC(=O)COc2c(C)cc(C)cc2[N+](=O)[O-])c(OC)cc1Cl,2,0,-14,-1,-6
CCOC(=O)c1c(C)oc2c1c(C=NCCO)c(O)c1ccccc12,4,-41*,-1,4,-4
COc1ccccc1C(=O)NNC(=S)Nc1ccccc1,5,-31*,0,0,-3
CC1(CC(=O)N/N=C/c2ccc(-c3cccc(C(F)(F)F)c3)o2)OCCO1,3,-37*,4,-1,-7
COc1cccc(/C=C/C(=O)NNC(=O)c2ccncc2)c1OC,100*,-39*,-1,0,-3
CCN1C(=O)C2(c3ccccc31)c1c(oc3ccc(C)cc3c1=O)C(=O)N2CCCOC(C)C (configuration not stated),-2,-10,-14,0,0
CC(NC(=O)CCc1nc2cc(S(=O)(=O)N3CCOCC3)ccc2n1C)c1ccc(S(N)(=O)=O)cc1 (configuration not stated),3,2,2,0,-2
O=[N+]([O-])c1ccc(N=Nc2c(Cl)cc(O)cc2Cl)cc1,21,-46*,-5,7,-13
O=C1CN(C(=O)COC(=O)CCSc2ccccc2Cl)c2ccccc2N1,9,12,33*,-1,-1
CSc1ccc(/C=C/C(=O)OCC(=O)N2CCN(S(=O)(=O)c3ccc(C)cc3C)CC2)cc1,12,-33*,-4,1,-3
O=C(NCc1ccc(F)cc1)c1cccc2c1C(=O)c1ccc(N3CCOCC3)cc1S2(=O)=O,42*,/,5,9,-2
CN(C)S(=O)(=O)c1ccc(C(=O)OCC(=O)Nc2cccnc2Cl)cc1,8,-33*,-5,1,3
CCCCOC(=O)c1ccc(NC2=NS(=O)(=O)c3ccccc32)cc1,1,-43*,1,0,-3
CSc1ccc(CCNc2ncnc3onc(C)c23)cc1,35*,-50*,22,-1,-9
CCOc1ccccc1CNC(=O)c1cc2n(n1)CCCN(Cc1ccc(C)cc1)C2=O,-1,14,-5,-2,1
SMILES,D1 agonist,D1 antag,TRHR PAM,TRHR ag,D1 PAM
C=C(C)C(=O)Nc1cccc(C2=NOC3(C2)C[C@@H](C(N)=O)N(C(=O)c2cc([N+](=O)[O-])cc([N+](=O)[O-])c2)C3)c1 (some centres not stated),1,-16,0,0,-2
Cc1cc(Br)ccc1NC(=O)C1CSC2(C)CCC(=O)N12 (configuration not stated),1,7,3,-1,-3
Cc1ccc(S(=O)(=O)n2c3ccc(F)cc3c3nc(C)sc32)cc1,2,-31*,0,0,-4
Cc1cc(CN2CCN(c3cccc(C)c3C)CC2)cs1,13,12,6,0,-8
CC1CC(C)CN(CCOc2ccc(Cl)cc2Cl)C1 (configuration not stated),10,-28,0,0,-23
Cc1c(CCNC(=O)c2ccc(C(C)(C)C)cc2)sc2nc(-c3ccc(F)cc3)nn12,11,/,2,1,2
O=C(CC1CCCC1)Nc1cccc(Br)c1,3,-38*,-4,0,-7
COCCNCCOc1ccccc1-c1ccccc1,17,-31*,10,0,-7
COC(=O)c1cc(S(=O)(=O)N2CCCC2=O)c(Cl)cc1Cl,4,7,4,0,-1
COc1ccc(OC)c(NC(=O)Cn2cnc3ccc(S(=O)(=O)N4CCC(C)CC4)cc3c2=O)c1,-1,-17,-6,2,1
CCOC(=O)c1sc2ncn(CC(=O)Nc3cc(Cl)ccc3C)c(=O)c2c1C,-1,9,-1,0,0
COc1cccc(C(=O)Nc2c3c(nn2-c2ccc([N+](=O)[O-])cc2)CS(=O)(=O)C3)c1,4,-11,-8,2,-5
O=C(COC(=O)c1ncc(Cl)c(Cl)c1Cl)NC(=O)c1ccccc1,2,7,5,0,-2
Fc1ccc(NC(=S)N2CCCN(c3ccc(C(F)(F)F)cn3)CC2)c(F)c1,17,-54*,2,1,-7
NC(=S)N=Nc1c(O)[nH]c2ccccc12,3,-12,-1,1,1
O=C(CSc1ccc2ccccc2c1)Nc1ccncc1,12,/,0,0,-4
O=S(=O)(c1ccc(SCc2ccccc2F)nc1)N1CCCC1,13,-34*,-2,1,/
Cn1c(-c2c(N)n(CCCc3ccccc3)c3nc4ccccc4nc23)nc2ccccc21,52*,3,0,-1,-5
Cc1ccccc1N1C(=O)C(Cl)=C(N2CCCCCC2)C1=O,3,-7,-3,0,-4
c1ccc2c(CNCCN3CCOCC3)cccc2c1,3,-32*,5,0,-11
COc1ccc(C(=O)NCCn2cc(SCc3cccc(F)c3)c3ccccc32)cc1OC,2,10,29,2,2
Cc1cc(C)nc(/N=C(\N)Nc2ccc(SC(F)F)cc2)n1,43*,-49*,0,9,-7
Cc1ccc(CS(=O)(=O)CCC(=O)NCCc2ccccc2)cc1,0,-14,-3,-1,1
